SMILES strings stand for the structures. Records with an inconclusive call do not appear. Unmarked numbers belong to inactive results. The source made the active and inactive calls. Calls come from the whole dose curve; as a rule, active = well fitted inhibition curve with a large enough effect; inconclusive = small, poorly fitted or top-dose-only effect; inactive = flat fitted curve, though single readings scatter.

The test system of one experiment is TAB109. In words: qHTS profiling for inhibitors of Plasmodium falciparum proliferation (AID 504749). Note: potency is the fitted concentration of half-maximal effect. Conditions: P. falciparum in erythrocytes, SYBR Green DNA, 72 h; series mostly up to 28.7 µM. Put shortly: (§1)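 In a 72 h erythrocytic culture (37 C, humidified, 5% CO2) at 2.5% hematocrit and 0.3% starting parasitemia, compounds were tested; SYBR Green I in detergent lysis buffer stained parasite DNA overnight.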

A further experiment relates to TAB113. The experiment is described as above. The settings on record: P. falciparum in erythrocytes, SYBR Green DNA, 72 h; series mostly up to 28.7 µM. Put shortly:
as §1

The subject of another experiment is TAB165. The experiment is described as above. The settings on record: P. falciparum in erythrocytes, SYBR Green DNA, 72 h; series mostly up to 28.7 µM. Put shortly: as §1
Another experiment relates to W2. The experiment is described as above. Conditions: P. falciparum in erythrocytes, SYBR Green DNA, 72 h; series mostly up to 28.7 µM. The procedure, abridged:
as §1

Another experiment has as its system CRL-7250. The experiment is described as follows: Cytotoxic Profiling of Annotated Libraries Using Quantitative High-Throughput Screening (AID 1296008). For max response: % is set by controls: 0 for no effect and ±100 for the full control effect. Conditions: Five cell lines viability, CellTiter-Glo ATP luminescence, 48-72 h; hits give low values. Put shortly: (§2)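 Cytotoxicity was measured as CellTiter-Glo ATP luminescence, read after 10 min at room temperature. Compound treatment of the cells lasted 48 or 72 hr at 37 degrees Celsius in a qHTS format.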
(In general: ATP-based viability assays read luminescence as a measure of living cells.)

The subject of a further experiment is HEK293. The experiment is described as above. The settings on record: Five cell lines viability, CellTiter-Glo ATP luminescence, 48-72 h; hits give low values. The procedure, abridged: as §2
The subject of experiment [1] is HaCat. The description is as above. The settings on record: Five cell lines viability, CellTiter-Glo ATP luminescence, 48-72 h; hits give low values. Put shortly: as §2
The next experiment deals with KB-3-1. The experiment is described as above. The settings on record: Five cell lines viability, CellTiter-Glo ATP luminescence, 48-72 h, hits give low values. The procedure, abridged: as §2
The next experiment concerns NIH3T3. The experiment is described as above. Conditions: Five cell lines viability, CellTiter-Glo ATP luminescence, 48-72 h; hits give low values. The procedure, abridged: as §2
Experiment [2] relates to HACAT. The experiment is described as follows: qHTS assay to identify novel small-molecules to repurpose for Merkel cell carcinoma treatment (AID 1296009). The settings on record: MCC and control cell lines, CellTiter-Glo viability, 72 h; at 44.8 µM (top of the series) unless noted. The procedure, abridged:
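Cell viability measured by CellTiter-Glo following 72 hr compound treatment at 37 degree celsius, with NPC and MIPE libraries tested in 8- and 11-point concentration series.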
A general note: qHTS replaces the single test concentration by a dilution series.
Note: nearly all actives have a fitted effect of over 60% in size.

Consider `Nc1ccc(S(=O)(=O)c2ccc(N)cc2)cc1`, for which the Potency entry with TAB109, in the experiment with TAB113, with TAB165 and with W2 was “inactive” throughout. In addition, the max response was 2.75% in the experiment with CRL-7250, 2.48% with HaCat [1], -3.79% in the experiment on KB-3-1 and 3.17% in the experiment on NIH3T3. The compound was called inactive in the experiment on HEK293.
Take `NCc1ccc(S(N)(=O)=O)cc1`: the Potency entry in the experiment with TAB109 was “inactive”. The max response is -8.65% in the experiment on CRL-7250, -6.18% with HaCat [1], -7.46% in the experiment on KB-3-1 and 1.15% with NIH3T3. Further, the result in the experiment with HEK293 was inactive.
As to `Cc1ncc(CO)c(CN)c1O`, the Potency result with TAB109, in the experiment on TAB113 and with TAB165 was “inactive” throughout. The max response in the experiment on CRL-7250 is -0.831%; in the experiment with HEK293 it was -5.62%; in the experiment on HaCat [1], -4.24%; in the experiment with KB-3-1 it was -2%. The result in the experiment with NIH3T3 was inactive.
With `Cc1cc(NC(=O)C2=C(O)c3ccccc3S(=O)(=O)N2C)no1`, the Potency entry in the experiment with TAB109, in the experiment with TAB113 and with TAB165 was “inactive” each time. Further, the max response in the experiment with CRL-7250 is -9.44%; in the experiment on HaCat [1] it was 1.12%; in the experiment with KB-3-1, -4.98%; with NIH3T3, -3.38%. In the experiment on HEK293, the compound was called inactive.
In the case of `O=C1c2ccccc2C(=O)C1c1ccc(Br)cc1`, the Potency is 8.91 µM (active) in the experiment with TAB113 and 4.78 µM (active) with W2. Further, the max response was -1.25% in the experiment with CRL-7250, -0.633% in the experiment on HEK293, -16.6% with KB-3-1 and -1.29% in the experiment with NIH3T3. Further, the compound was called inactive in the experiment with HaCat [1] and in the experiment on HACAT [2].
Consider `Cc1cc(OI)c(C(C)C)cc1-c1cc(C(C)C)c(OI)cc1C`, for which the Potency in the experiment on TAB113 was 10 µM (active); in the experiment with W2, 6.01 µM (active). For the same compound, the compound was classed as inactive in the experiment with CRL-7250, in the experiment on HaCat [1] and with HACAT [2]. Also, the max response was 2.3% in the experiment on HEK293, 12.2% with KB-3-1 and -2.54% in the experiment with NIH3T3.
Consider `O=C1c2ccccc2S(=O)(=O)N1CCCCN1CCN(c2ncccn2)CC1`, for which the Potency entry with TAB109, with TAB113 and with TAB165 was “inactive” each time. For the same compound, the max response with CRL-7250 is -12.2%; in the experiment with HEK293, -4.06%; with HaCat [1], -10.1%; in the experiment with KB-3-1, -5.25%. For the same compound, in the experiment with NIH3T3, the compound was called inactive.
As to `Cc1[nH]c(C)c(Cl)c(=O)c1Cl`, the Potency entry with TAB109 and in the experiment on TAB113 was “inactive” in each case. Moreover, the result in the experiment with CRL-7250 was inactive. The max response in the experiment with HEK293 is -10%; in the experiment on HaCat [1], -2.26%; in the experiment with KB-3-1 it was -14.2%; with NIH3T3, -10.7%.
In the case of `O=c1[nH]cnc2nc[nH]c12`, the Potency result in the experiment on TAB109, with TAB113, with TAB165 and with W2 was “inactive” throughout. The max response is -2.48% in the experiment with CRL-7250, -1.3% with HEK293, -17.5% in the experiment on KB-3-1 and -0.611% in the experiment on NIH3T3. The result with HaCat [1] and in the experiment on HACAT [2] was inactive.
With `C[C@@H]1CCC[C@H](C)N1`, the Potency entry with TAB109, in the experiment on TAB165 and with W2 was “inactive” in each case. Moreover, the max response is 0.393% in the experiment on CRL-7250, -9.02% with HEK293, -5.17% in the experiment on KB-3-1 and 4.6% in the experiment with NIH3T3. Besides, the call in the experiment on HaCat [1] and in the experiment with HACAT [2] was inactive.
Consider `Nc1c2c(nc3c1CCC3)CCCC2`, for which the Potency with TAB165 is 11.2 µM (active). Also, the outcome in the experiment with CRL-7250, in the experiment with HaCat [1] and in the experiment with HACAT [2] was inactive. Further, the max response in the experiment on HEK293 is -2.02%; in the experiment on KB-3-1, -0.45%; in the experiment with NIH3T3 it was 0.339%.
For `COC(=O)c1ccccc1C(=O)c1ccc(OCCN2CCCCC2)cc1`, the Potency entry with TAB109, in the experiment with TAB113 and in the experiment with TAB165 was “inactive” in each case. The max response with CRL-7250 was -2.25%; in the experiment on HaCat [1], -0.875%; with KB-3-1, -16%; in the experiment on NIH3T3, -3.51%. Besides, the call in the experiment on HEK293 was inactive.
Take `CN1C[C@@H]2C[C@H]1CN2c1cc2c(cc1F)c(=O)c(C(=O)O)cn2C1CC1`: the Potency entry in the experiment on TAB113 was “inactive”. For the same compound, in the experiment on W2, the Potency was 0.953 µM (active). For the same compound, the max response was 2.35% in the experiment on CRL-7250, -22.9% in the experiment with HEK293, -8.4% with KB-3-1 and -10.1% with NIH3T3. For the same compound, the result in the experiment on HaCat [1] was inactive. The outcome with HACAT [2] was “inactive [at 17.4 µM]”.
`Cc1ccccc1N=Nc1ccc(N=Nc2c(O)ccc3ccccc23)c(C)c1`: the Potency entry in the experiment with TAB109, in the experiment on TAB113, in the experiment on TAB165 and in the experiment with W2 was “inactive” each time. In addition, the max response is -16.7% with CRL-7250, 0.728% with HaCat [1], 9.66% in the experiment with KB-3-1 and 0.522% in the experiment on NIH3T3. The outcome with HEK293 was inactive.
`COc1cc(O)cc(O)c1`: the Potency result in the experiment on TAB109, in the experiment on TAB113 and with TAB165 was “inactive” throughout. Also, the compound was classed as inactive with CRL-7250 and in the experiment on HEK293. The max response was -8.13% in the experiment on HaCat [1], -4.6% in the experiment with KB-3-1 and -7.04% in the experiment on NIH3T3.
As to `C[N+](C)(C)CC[N+]1(C)Cc2c(Cl)c(Cl)c(Cl)c(Cl)c2C1`, the Potency entry in the experiment with TAB109, in the experiment on TAB113, with TAB165 and in the experiment with W2 was “inactive” throughout. Besides, the max response with CRL-7250 was -7.06%; with HaCat [1], -6.5%; with KB-3-1 it was 9.08%; in the experiment on NIH3T3, 3.9%. Besides, the compound was called inactive in the experiment on HEK293.
Take `CC(C)C[C@@H](N)C(=O)O`: the Potency result in the experiment with TAB109, in the experiment with TAB113, in the experiment with TAB165 and in the experiment on W2 was “inactive” throughout. The max response is -5.17% in the experiment with CRL-7250, 4.82% in the experiment with HaCat [1], 12.7% in the experiment with KB-3-1 and 4.91% with NIH3T3. The outcome with HEK293 was inactive.
As to `CC(CN(C)C)C(C)(O)Cc1ccc(Cl)cc1` (centres undefined), in the experiment on W2, the Potency was 2.39 µM (active). The result in the experiment on CRL-7250, in the experiment on HaCat [1], with NIH3T3 and with HACAT [2] was inactive. Moreover, the max response was 3.34% in the experiment on HEK293 and 6.05% in the experiment with KB-3-1.
In the case of `CC(=O)N(CC(O)CO)c1c(I)c(C(=O)NCC(O)CO)c(I)c(C(=O)NCC(O)CO)c1I` (centres undefined), in the experiment on TAB109, the Potency entry was “inactive”. Further, the result with CRL-7250 and with NIH3T3 was inactive. For the same compound, the max response in the experiment with HEK293 is 1.45%; in the experiment on HaCat [1], 3.3%; with KB-3-1 it was -10.7%.
For `O=C1C(c2[nH]c3ccccc3c2O)=Nc2ccccc21`, the Potency with TAB165 was 14.1 µM (active). Further, the max response with CRL-7250 is 1.26%; with KB-3-1 it was 4.4%; in the experiment on NIH3T3, 4.36%. The call in the experiment with HEK293, in the experiment on HaCat [1] and with HACAT [2] was inactive.
On to `O=C1CC[C@@H](C(=O)O)N1`, for which the Potency result in the experiment on TAB109, with TAB113 and with TAB165 was “inactive” throughout. Also, the max response with CRL-7250 is 1.58%; with HaCat [1], 4.13%; with KB-3-1, 18.1%; in the experiment on NIH3T3, 0.792%. Besides, the compound was called inactive in the experiment on HEK293.
On to `CC(=O)OC[C@H]1O[C@@](COC(C)=O)(O[C@H]2O[C@H](COC(C)=O)[C@@H](OC(C)=O)[C@H](OC(C)=O)[C@H]2OC(C)=O)[C@@H](OC(C)=O)[C@@H]1OC(C)=O`, for which the Potency result with W2 was “inactive”. Further, the max response was 4.32% in the experiment on CRL-7250, -4.41% in the experiment on HEK293, 2.32% with KB-3-1 and 2.21% with NIH3T3. Further, the call in the experiment on HaCat [1] and in the experiment with HACAT [2] was inactive.

Source of the values: PubChem BioAssay (NCATS).
